The whole screen tested about 190,000 compounds, of which about 930 (0.49%) were called active.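 The calls were made as follows: active = z-score of insulin promoter reporter brightness in nuclei below -3 at 5 µM, with at least 500 cells counted; inconclusive = wells with under 500 cells, flagged as toxic or sparse; inactive = the rest.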 The list shows a part of the results. Potency and affinity values are given separately.

The nature of this assay: insulin promoter down-regulators in MIN6 cells, imaging, high-content screening, mouse beta cells (AID 1628). The following applies: MIN6 insulin promoter GFP reporter, at 5 µM, active compounds read low.
Regarding `COc1ccc(NC(=O)C2CCN(Cc3cnn(-c4ccccc4)c3-n3cccc3)CC2)cc1OC`, the z-score was -4.57 (active).
With `O=C(CC12CC3CC(CC(C3)C1)C2)NCC(=O)N1CCc2ccccc2C1` the figure was 3.34 (inactive).
For `N/C(=N\OC(=O)C1CCCCC1)c1cccc([N+](=O)[O-])c1` the value was 3.01 (inactive); for `Cc1nc2ccccn2c1C(=O)NCc1ccc2c(c1)OCO2`, -5.57 (active).
With `O=C(OCN1C(=O)c2ccccc2C1=O)c1ccco1` the figure was -1.25 (inactive); with `CN(c1ccccc1)c1ccc(/C=c2\s/c(=C(/C#N)C(=O)C(C)(C)C)n(Cc3ccco3)c2=O)cc1`, 12.8 (inactive).
Consider `O=c1oc2c(CN3CCCCC3)c(O)ccc2cc1-c1nc2ccccc2[nH]1`, for which the z-score was 3.57 (inactive).
For `O=C(NCc1cccnc1)c1cnn2ccccc12` the value was -7.96 (active); for `COc1ccc(NC(=O)CSc2nnnn2C)c([N+](=O)[O-])c1`, 0.83 (inactive); for `Nc1nonc1C(=O)NCCNCc1ccccc1OCc1ccccc1F`, -3.51 (active).
With `Cc1c(N=C2N=C(NC(=O)c3cccs3)c3ccccc32)c(=O)n(-c2ccccc2)n1C` the figure was 6.23 (inactive).
For `CCOC(=O)c1sc(NCCNc2nc(C)c(C(=O)OCC)s2)nc1C` the value was -0.64 (inactive); for `CCC(=O)N1CCN(c2ccccc2NC(=O)COc2cc(C)ccc2C(C)C)CC1`, -3.26 (active).
`COc1ccc(C(=O)/C=C/c2ccc(N(C)C)cc2)c(OC)c1`: the z-score is 15.9 (inactive).
For `COc1ccc(OC)c(-n2c(=S)[nH]c3c(sc(=S)n3-c3ccccc3)c2=O)c1` the value was 5.22 (inactive).
With `Cc1[nH]c2ccccc2c1/C=N/Nc1ccc([N+](=O)[O-])cc1` the figure was 13.9 (inactive); with `Cn1c(N)cc(=O)n(Cc2ccccc2)c1=O`, -5.18 (active).
Turning to `COc1ccc2c(c1)C(=O)OC2CC(=O)O` (centres undefined), the z-score was 0.37 (inactive).
For `C=CCSc1nnc(C)c(/C=C/Nc2ccc(Cl)cc2)n1` the value was 5.19 (inactive); for `O=C(c1cccc([N+](=O)[O-])c1)N1CCCN(C(=O)c2cccc([N+](=O)[O-])c2)CC1`, -7.17 (active).
`Cc1cnc(NC(=O)CN2CCN(c3ccccn3)CC2)s1`: the z-score is 3.14 (inactive).
In the case of `CCOc1ccc(CN(Cc2ccco2)C(c2cccs2)c2nnnn2C(C)(C)C)cc1` (centres undefined), the z-score was -3.47 (active).
For `CC(=O)c1c(C)[nH]c(C(=O)OCC(=O)Nc2ccc(Cl)cc2[N+](=O)[O-])c1C` the value was -3.98 (active); for `Clc1ccc2oc(-c3cccnc3NCc3ccccc3)nc2c1`, -3.89 (active); for `COc1ccc(NC(=S)N(CCCN2CCC(C)CC2)Cc2cccs2)cc1`, 1.67 (inactive).
Regarding `CCCCn1c(CCC(=O)O)nc2cc(S(=O)(=O)N(C)C)ccc21`, the z-score is -3.06 (active).
Turning to `COc1cc(C)c(CNc2ccc(OC)c(OC)c2)cc1C`, the z-score is -4.27 (active).
With `CCS(=O)(=O)N1Cc2ccccc2CC1C(=O)OCC(=O)Nc1ccc(C)cc1` (centres undefined) the figure was 5.05 (inactive).
With `CCCCN1C(=O)/C(=C/C=C2\N(C)c3ccccc3C2(C)C)SC1=S` the figure was 10.9 (inactive); with `COc1ccc(C)cc1NC(=O)CC(NC(C)=O)c1ccccc1` (centres undefined), 4.5 (inactive).
For `Cc1ccc(NC(=O)N(Cc2ccc3c(c2)OCO3)Cc2cc3cc4c(cc3[nH]c2=O)OCCO4)cc1` the value was -5.39 (active).
For `COc1ccc2nc(SCC(=O)Nc3c(C)cccc3C)[nH]c2c1`, the z-score is 3.26 (inactive).
With `Cc1cccc(NC(=O)Cn2cc([N+](=O)[O-])cn2)n1` the figure was 2.86 (inactive).
For `CN1CC=C2C(C#N)=C(N)C(C#N)(C#N)[C@H](c3cccc(Cl)c3)C2C1` (some centres undefined) the value was 15.9 (inactive); for `c1cc2c3c(cccc3c1)NC1(CCCCCC1)N2`, -4.13 (active).
With `COC(=O)[C@H]1[C@H](C(=O)OC)[C@@H](C(=O)OC)N(c2ccc(OC)cc2)[C@@H]1C(=O)OC` the figure was -4.45 (active).
Regarding `Cc1cc(C)cc(N=Cc2[nH]c3ccc(Br)c(Cl)c3c2O)c1`, the z-score is 13.9 (inactive).
With `COc1cc([C@@H]2[C@H]3CNCC=C3C(C#N)=C(N)C2(C#N)C#N)ccc1OC(C)C`, the z-score was 3.59 (inactive).
With `Cc1cccc(N=Cc2[nH]c3ccc(Br)c(Cl)c3c2O)c1`, the z-score is 16.6 (inactive).
As to `Cn1cc(/C=C2\SC(=S)N(NC(=O)c3ccccc3Cl)C2=O)c2ccccc21`, the z-score was 7 (inactive).
For `CCN(CC)c1ccc2cc(-c3nc4ccccc4[nH]3)c(=O)oc2c1` the value was 17.2 (inactive); for `O=c1[nH]c(-c2ccccn2)nc2sc(-c3ccccc3)cc12`, -6.56 (active); for `COC(=O)c1[nH]c2cccc(Cl)c2c1NC(=O)CN(C)C1CCCCC1`, 3.5 (inactive).
For `O=C(O)c1ccccc1NN=C1CCCCC1` the value was -4.39 (active).
For `CCCN1CC=C2C(C#N)=C(N)C(C#N)(C#N)C(c3cccc(OC)c3OC)C2C1` (centres undefined) the value was 8.86 (inactive).
In the case of `Nc1nnc(-c2cc3c(ccc4ccccc43)oc2=O)s1`, the z-score was 8.81 (inactive).
With `CCOc1ccc(NC2=NCC(=O)N2Cc2cccs2)cc1` the figure was 4.8 (inactive); with `CCOC(=O)c1cc2c(ccn2C)n1CC(=O)N1CCC(Cc2ccccc2)CC1`, -3.62 (active).
For `CS(=O)(=O)Nc1ccc(C(=O)Nc2ccccc2C(=O)N2CCCC2)cc1` the value was -4.1 (active).
Consider `COc1ccc(-c2csc(N(CCCN(C)C)C(=O)c3cccs3)n2)cc1`, for which the z-score is -4.21 (active).
With `Cc1oc(C)c2c(=O)ccc3c(c12)OC(N)=C(C#N)C3c1ccccc1Cl` (centres undefined) the figure was 6.29 (inactive); with `CCOC(=O)c1ccccc1NC(=O)c1ccc2c(=O)n3c(nc2c1)CCCCC3`, -3.69 (active); with `CN(C)c1ccc(N/C=C/C(=O)c2ccc(F)cc2)cc1`, -5.01 (active).
`Cc1[nH]c2ccccc2c1/C=N/Nc1ccc([N+](=O)[O-])cc1S(=O)(=O)Nc1ccc(Cl)cc1`: the z-score is 9.19 (inactive).
For `O=C(Nc1cccnc1)c1ccc(S(=O)(=O)c2ccc(Cl)cc2)cc1` the value was 1.01 (inactive); for `CC1CCc2nc3ccccc3c(C(=O)OCC(=O)N3CCc4ccccc43)c2C1` (centres undefined), -7.27 (active); for `COc1cnc(-c2ccccn2)nc1NC(C)C`, -4.73 (active).
Consider `Cc1noc(C)c1COc1cccc(C(=O)OC(C)C(=O)Nc2c(C)n(C)n(-c3ccccc3)c2=O)c1` (centres undefined), for which the z-score is 1.6 (inactive).
With `Cc1ccc(C(=O)NCCCn2ccnc2)cc1[N+](=O)[O-]` the figure was 5.54 (inactive); with `CCn1c(NCCc2ccc(OC)c(OC)c2)nc2c1c(=O)n(C)c(=O)n2C`, -5.44 (active).
Regarding `COc1ccc(C(=O)c2sc3nc(-c4ccccc4)ccc3c2N)cc1OC`, the z-score was 5.8 (inactive).
For `COC(=O)[C@@H](NC(=O)Nc1cccc(OC)c1)C(C)C` the value was 3.01 (inactive).
For `CCN(CC)c1ccc(/C=C(/C#N)c2nc3ccc(C)cc3[nH]2)c(OC(C)C)c1`, the z-score was 10.8 (inactive).
In the case of `Cc1ccnc(N2C(=O)c3cccc4c([N+](=O)[O-])ccc(c34)C2=O)c1`, the z-score is 3.14 (inactive).
With `O=C(C1=NN(c2ccccc2)C2C(=O)N(c3cccc(Cl)c3)C(=O)C12)c1ccccc1` (centres undefined) the figure was 3.17 (inactive); with `O=C1S/C(=C\c2ccc(N3CCOCC3)o2)C(=O)N1Cc1ccc(F)cc1`, 8.79 (inactive); with `Cc1cccc(NC(=O)/C=C/c2ccc([N+](=O)[O-])s2)c1`, 9.92 (inactive).
`O=C(CCn1cccc1)Nc1ccc(OC(F)(F)F)cc1`: the z-score was 2.14 (inactive).
Consider `CCC(=O)N1c2ccccc2C(N(C(C)=O)c2ccccc2)CC1C` (centres undefined), for which the z-score is 0.92 (inactive).
With `Cc1ccc2nc(NCCC(=O)O)nc(-c3ccccc3)c2c1` the figure was 4.16 (inactive); with `Cc1c(C(=O)NCc2cccnc2)oc2ccc(S(=O)(=O)N3CCCCCC3)cc12`, -5.16 (active).
With `Cc1cc(=O)oc2cc(OCC(=O)OCC(=O)NC3CC3)ccc12`, the z-score is 3.8 (inactive).
With `N=c1oc2c3c4c(cc2cc1C(=O)Nc1ccccc1)CCCN4CCC3` the figure was 18 (inactive); with `COc1cc2c3nnc(-c4ccccc4)c-3cn(Cc3ccccc3F)c2cc1OC`, 12.9 (inactive); with `O=C(c1ccco1)N1CCN(C(=O)c2cc3sccc3n2Cc2ccccc2)CC1`, -3.22 (active).
Regarding `Cc1nn(C)c(C)c1NC(=O)CSc1nnc(C)n1-c1ccccc1`, the z-score is 0.56 (inactive).
With `Cc1cc(C)nc(N2CCC(C(=O)Nc3ccc4c(c3)OCCO4)CC2)n1` the figure was 3.37 (inactive).
For `Cc1nnc(SCC2=C(C(=O)O)N3C(=O)C(NC(=O)Cn4nc(C)c(Cl)c4C)C3SC2)s1` (centres undefined) the value was 1.08 (inactive); for `Cc1noc(/C=C/c2ccc(-c3ccccc3Cl)o2)c1[N+](=O)[O-]`, 8.03 (inactive).
For `Cc1cccc(N2CCCn3c2nc2c3c(=O)n(CCN3CCOCC3)c(=O)n2C)c1` the value was -3.6 (active); for `Cc1ccc(OCCN2CCN(C(=O)CCC(=O)Nc3nnc(C)s3)CC2)cc1`, 0.99 (inactive); for `C/C(CC(=O)NCc1ccc(Cl)cc1)=N\NC(=O)Cc1ccccc1`, -4.08 (active).
As to `CN1C=CC2=C(C#N)C(N)C(C#N)(C#N)C(c3ccccc3)C2C1` (centres undefined), the z-score was 10.1 (inactive).
For `O=C(O)CCCCCN1C(=O)/C(=C\c2ccc(-c3ccc(Cl)cc3)o2)SC1=S` the value was 4.23 (inactive); for `Cn1c(=O)c(NC2CCCCC2)c2c3c(cccc31)C(=O)c1ccccc1-2`, 16.9 (inactive).
For `Cc1ccccc1N=Nc1c(C)[nH]n(C(N)=S)c1=O` the value was -9.54 (active); for `O=C(Nc1ccc(N2CCCCC2)cc1)c1cccnc1`, 3.44 (inactive).
For `COc1ccccc1NC(=O)c1c(NC(=O)c2ccco2)sc2c1CCC2` the value was -3.67 (active); for `CCCS(=O)(=O)N1CCN(Cc2ccccc2C(F)(F)F)CC1`, -0.28 (inactive).
For the molecule `Fc1ccc(NC(=S)NNc2ncc(C(F)(F)F)cc2Cl)c(F)c1`, the z-score was -3.64 (active).
With `CCCCn1c(O)c(/C=C/C=C/C=Nc2ccccc2)sc1=S` the figure was 4.72 (inactive); with `COCCn1c(CN2CCN(c3ccc(OC)cc3)CC2)nc2c1c(=O)n(C)c(=O)n2C`, -7.6 (active); with `CCC(C)(C)C1CCc2c(sc(NC(=O)c3cccs3)c2C(N)=O)C1` (centres undefined), -3.17 (active).
Turning to `CCOC(=O)CCNC(=O)CNC(=O)OCc1ccccc1`, the z-score is -4.19 (active).

The record behind these values is PubChem BioAssay AID1628 (Sanford-Burnham Center for Chemical Genomics, 2009).
